Each structure is given as a SMILES string. The whole screen tested about 52,000 compounds, of which about 1,700 (3.3%) were called active. The sample holds actives, similar compounds and a random draw of the others, so the mix is not that of the screen. Unmarked numbers belong to inactive results. No stated cut-off is given here; in the data, active means survival mostly below about 52% (no sharp cut-off); inactive means mostly above about 56%.

This experiment has as its system Wild type. Description: S. aureus survival, RN4220 and DeltatarO strains – OD600, teichoic acid synthesis inhibitors, primary screen (AID 463173). The conditions noted are these: S. aureus RN4220 wild type/DeltatarO growth, OD600, 18 h, active compounds read low, screened at 18.75 µg/mL (by protocol).
For `O=C(CCC1N=C2c3ccccc3N=C(SCc3ccccc3F)N2C1=O)NCc1ccc(F)cc1` (configuration not stated), the survival is 73%. As to `O=C(Nc1ccc2nc(SCCOc3ccccc3Cl)sc2c1)c1cccs1`, the survival was 72%. With `Cc1ccc(Cn2cc(S(=O)(=O)c3ccccc3)c(=O)c3cc(F)c(N4CCOCC4)cc32)cc1` the figure was 58%. With `Cc1nn2c(C)c(C(=O)NCc3cccc(Br)c3)cnc2c1-c1ccccc1` the figure was 53%; with `COc1cccc(/C=N/n2c(N)nc3ccccc32)c1OC`, 103%.

Regarding `Cc1ccc(CNc2cc(C)nc3nc(-c4ccc(C)cc4)nn23)cc1`, the survival is 66%. `Cc1oc(-c2cccc(Cl)c2)nc1CN1CCC(C(=O)NC(C)C)CC1`: the survival was 92%. Regarding `COc1ccc(N(Cc2cccs2)C(=O)c2ccc(OCC(C)C)cc2)cc1`, the survival is 113%. With `Cc1cccc(N2CCN(Cc3nnc(-c4ccccc4C)o3)CC2C)c1` (configuration not stated) the figure was 21%; with `O=C(NCC(c1ccco1)S(=O)(=O)c1cccs1)c1ccc(F)c(F)c1` (configuration not stated), 78%.

In the case of `Cc1ccc(Cl)c2sc(N3CCN(C(=O)C4CC4)CC3)nc12`, the survival is 76%. With `CCn1cc(CCC(=O)NCc2ccccc2OC)c2ccccc21` the figure was 76%; with `CCn1cc(C(=O)N2CCN(c3cc(Cl)ccc3C)CC2)c(=O)c2cc(S(=O)(=O)N3CCOCC3)ccc21`, 86%; with `CCN(C(=O)CCS(=O)(=O)c1ccc2c(c1)oc(=O)n2C)c1ccc(OC)cc1`, 70%. With `COc1ccc(-c2nc(CCNC(=O)Cc3ccc(F)cc3)cs2)cc1` the figure was 134%. With `CN(C)C(=O)CN(C#N)c1nc(Cl)nc(N(C)C)n1` the figure was 110%.

For the compound `COC(=O)c1c(NC(=O)c2ccccc2C(=O)O)sc2c1CCCC2`, the survival was 110%.

Consider `CCC(=O)OCCCNc1nc(-c2ccc(Cl)cc2)nc2ccccc12`, for which the survival was -2% (active). As for `COc1cc(NC(=O)CN(C)S(=O)(=O)c2ccc3c(c2)CCCC(=O)N3)cc(OC)c1OC`, the survival was 81%.

`CCCn1c2ccccc2c2cnn(CC(=O)N(CCCOC(C)C)Cc3ccco3)c(=O)c21`: the survival was 76%. With `CCOc1cc(C(=O)N(Cc2nc(-c3ccc(C)cc3)no2)C(C)C)cc(OCC)c1OCC` the figure was 15% (active). With `Cc1ccccc1C(=O)Nc1ccccc1C(=O)OCc1cc(=O)n2ccsc2n1` the figure was 98%; with `CCCCCOc1ccc(Cn2c(=O)oc3ccccc32)cc1`, 120%. With `CCOC(=O)c1cnc2ccc(C)cc2c1Nc1ccc(N(CC)CC)cc1` the figure was -2% (active); with `Cc1ccc(C)n1-c1cccc2cccnc12`, 103%; with `CCOC(=O)c1c(NC(=O)CCCOc2ccc(C(C)(C)C)cc2)sc2c1CCCC2`, 9% (active).

Take `Cc1ccc(N2CCN(C(=O)c3cn(C)c4ccc(S(=O)(=O)N5CCCC5)cc4c3=O)CC2C)cc1` (configuration not stated): the survival was 134%. With `Cc1ccc(Cl)cc1-n1ncc2c(N3CCN(Cc4ccccc4)CC3)ncnc21` the figure was 120%. With `COc1ccc(-c2c3c(=O)n(C)c(=O)n(C)c3c3c(-c4ccccc4)nc4ccccc4n23)cc1` the figure was 64%. With `Cc1ccc(NC(=O)CCC(=O)N2Cc3ccccc3Oc3ncccc32)cc1` the figure was 22%; with `CC(C)c1ccc2oc(-c3cc(NC(=O)c4cccnc4)ccc3Cl)nc2c1`, 1% (active); with `CC(=O)N1c2c(cc(Br)cc2S(=O)(=O)Nc2ccc(OC(F)(F)F)cc2)CC1C` (configuration not stated), 105%. For `Cc1cccc(NC(=O)N2CCC(CN3CCCCCC3)CC2)c1C`, the survival is 55%. With `Cc1ccc(N2CC(NC(=O)c3ccc(S(=O)(=O)N4CCOCC4)cc3)CC2=O)cc1` (configuration not stated) the figure was 47%. For the compound `Cc1cccc(NC(=O)N2CCN(C(=O)c3nsc4ccccc34)CC2)c1C`, the survival is 72%. For the compound `COc1ccc(CNCCC(c2ccccc2)c2ccc3c(c2)OCO3)cc1` (configuration not stated), the survival is 3% (active). With `O=C1c2[nH]nc(-c3ccccc3O)c2C(c2ccc(Cl)cc2)N1CCc1ccccc1` (configuration not stated) the figure was 4% (active). With `O=c1[nH]cc(COCC(F)(F)C(F)F)c(=O)[nH]1` the figure was 111%; with `O=S(=O)(c1ccccc1)c1nc(-c2ccc(Cl)cc2Cl)oc1N1CCCCC1`, 57%.

For the compound `CCCCSc1nc(-c2ccc(OC)cc2)ccc1C#N`, the survival was 28%.

As for `CCOc1cc(C#N)c(NC(=O)c2cccc(S(=O)(=O)N3CCOCC3)c2)cc1OCC`, the survival is 131%. With `CC(C)c1ccc2occ(CC(=O)Nc3cccc(C(F)(F)F)c3)c2c1` the figure was 0% (active).

Consider `CC(=O)c1cc(-c2ccc(F)cc2)n(CC(=O)Nc2cc(C)cc(C)c2)c1C`, for which the survival was 66%. With `COc1cc(OC)c(NC(=O)CSc2nccn2C)cc1Cl` the figure was 75%; with `COc1ccc(N2CCN(c3ccc(-c4nc(-c5cccc(C)c5)no4)cc3[N+](=O)[O-])CC2)cc1`, 89%.

`CC(C)c1ccc(NC(=O)C2CCCN(S(=O)(=O)c3cccc4nsnc34)C2)cc1` (configuration not stated): the survival was 70%. With `COc1ccc(CC(=O)NCCc2csc(-c3cccc(C)c3)n2)cc1` the figure was 74%; with `CN(CC(=O)Nc1cccc(C#N)c1)S(=O)(=O)c1cc2c(cc1Cl)NC(=O)CO2`, 129%; with `COc1ccc(C(=O)NC2CC(=O)N(c3ccc4c(c3)OCCO4)C2)cc1` (configuration not stated), 143%. With `Cc1ccc(-c2c(CN3CCN(c4cccc(C)c4)C(C)C3)csc2C)cc1` (configuration not stated) the figure was 90%. With `COc1ccccc1C(=O)Nc1ccc2nc(N3CCC(C)CC3)cc(C)c2c1` the figure was 0% (active); with `O=C(C1CCN(c2ncnc3c2nc2n3CCCCC2)CC1)N1CCN(c2ccc(F)cc2)CC1`, -3% (active); with `CCc1ccc(CNC(=O)c2ccc3c(c2)nc2n3CCC(C)C2)cc1` (configuration not stated), 127%. Take `CCC(C)S(=O)(=O)c1oc(-c2cccs2)nc1S(=O)(=O)c1ccccc1` (configuration not stated): the survival was 16%. As for `CC1CCN(c2ncnc3c2c(-c2ccccc2)cn3-c2ccc(Br)cc2)CC1`, the survival was 72%. In the case of `CCc1ccccc1NC(=O)CCn1nc(C)c2c(C)n(-c3ccccc3)nc2c1=O`, the survival was 88%.

Turning to `CCC(=O)N1c2ccc(S(=O)(=O)CCC(=O)NCc3cccc(OC)c3)cc2CC1C` (configuration not stated), the survival is 82%.

`Cc1ccc(S(=O)(=O)c2nc(-c3ccc(F)cc3)oc2N2CCN(c3ccccc3)CC2)cc1`: the survival is 115%.

In the case of `O=C(CCS(=O)(=O)c1cc2c(cc1Cl)NC(=O)CO2)NCCc1ccc(Cl)cc1`, the survival was 116%. With `CCCNC(=O)c1ccc2c(c1)nc(C)n2-c1cccc(C)c1` the figure was 82%; with `CCN(CC)C(C)C(=O)Nc1c(C)cccc1C` (configuration not stated), 109%. On to `CCOC(=O)c1cccc(NS(=O)(=O)c2c(C)nc3sc(C)cn3c2=O)c1`, for which the survival was 81%. As to `COc1ccc(OC)c(CNS(=O)(=O)c2c(C(=O)N3CCCCCC3)c(C)n(C)c2C)c1`, the survival is 135%.

On to `COc1ccc(-c2cc(C)no2)cc1S(=O)(=O)N1CCOc2ccccc21`, for which the survival is 80%. With `COc1cc(CN(C(=O)Nc2ccccc2)c2ccccn2)cc(OC)c1OC` the figure was 86%. With `O=C(COCc1cc(-c2ccco2)on1)Nc1cccc(O)c1` the figure was 73%; with `C=Cc1ccc(Cn2c(C(=O)O)c(CNCc3cc(Br)ccc3OC)c3ccc(C)cc32)cc1`, 99%; with `Cc1ccc(-c2noc(CNC(=O)COc3cc(C)c(Br)c(C)c3)n2)cc1`, 89%. `O=C(NCCc1ccc(Cl)cc1)c1ccc(CS(=O)(=O)Cc2ccccc2F)o1`: the survival was -3% (active).

Consider `Cc1ccc(CNC(=O)CSc2nc3n[nH]c(C)c3c(=N)n2-c2cccc(C)c2)cc1`, for which the survival was 133%. For `CCc1ccccc1NC(=O)CCNS(=O)(=O)c1ccc2c(c1)CCCC(=O)N2`, the survival is 73%. As to `CCOc1ccc(-n2c(SCc3ccc(C(=O)OC)o3)nc3c([nH]c4ccccc43)c2=O)cc1`, the survival was 82%.

In the case of `CCc1ccc(-n2nc(C)c3c(C(=O)Nc4cccc(C(F)(F)F)c4)cc(C)nc32)cc1`, the survival was -3% (active). With `CCc1nnc(NC(=O)CSc2nccn2-c2ccc(OC)cc2)s1` the figure was 135%; with `COc1ccc(C(C(=O)NCc2ccccc2)N(Cc2ccco2)C(=O)c2cnccn2)cc1` (configuration not stated), 101%. With `O=C(Nc1ccccc1C(=O)OCc1cc(=O)n2c3c(sc2n1)CCCC3)c1cccc(Cl)c1` the figure was 73%. With `CC1=C(c2ccc(C)c(C)c2)S(=O)(=O)N=C1N1CCC(C(=O)N2CCC(C(N)=O)CC2)CC1` the figure was -4% (active); with `COc1ccc(CCNc2nccn(-c3ccc(C)c(C)c3)c2=O)cc1OC`, 83%. Take `CCn1c(SCC(=O)Nc2ccccc2C(=O)OC)nc2ccsc2c1=O`: the survival was 83%. In the case of `Cc1cccc(C(=O)Nc2sc3c(c2C(=O)O)CCCC3)c1`, the survival is 40%. In the case of `Fc1ccc(C(c2nnnn2C2CCCC2)N2CCc3ccccc32)cc1` (configuration not stated), the survival is 122%.

Turning to `CCc1ccc(NC(=O)CN2CCN(C3CCCCC3)C(=O)C2=O)cc1`, the survival was 77%.

For `COc1ccc(NCc2cccn2-c2nnc(N3CCCCCC3)s2)cc1`, the survival was 78%. With `Cc1ccc2c(c1)c1c3n2CCN(C(=O)CN2CCN(C(=O)c4ccco4)CC2)C3CCC1` (configuration not stated) the figure was 126%; with `N=c1n(CCN2CCCCC2)c2ccccc2n1CC(O)COc1ccc(Cl)cc1Cl` (configuration not stated), -3% (active).

Regarding `O=C(NCc1ccccc1)NC1COc2ccccc2C1` (configuration not stated), the survival was 82%. With `Cc1ccccc1-c1nc2scc(CCNC(=O)C(=O)Nc3ccc(F)cc3F)n2n1` the figure was -4% (active); with `Cc1ccc2oc(=O)n(CCCOc3ccccc3Cl)c2c1`, -10% (active); with `CCOC(=O)c1ccc(NC(=O)CCn2ccc(C)n2)cc1`, 110%. With `COC(=O)c1ccc(Cl)cc1NC(=O)N(Cc1ccc(OC)cc1)C1CCN(C(C)=O)CC1` the figure was -6% (active). With `COc1ccc(CNC(=O)CCC2N=C3c4ccccc4N=C(SCc4ccc(F)cc4)N3C2=O)cc1` (configuration not stated) the figure was 82%. As for `CNC(=O)c1ccc2c(c1)N=C(C)c1cc(C)ccc1S2`, the survival is 80%. For the compound `COC(=O)c1ccc([C@H]2Nc3ccc(S(=O)(=O)Nc4ccc(F)cc4)cc3[C@H]3C=CC[C@H]32)cc1`, the survival was 69%. With `CCc1ccccc1NC(=O)CN1C(=O)C2CCCN2c2ccc(S(=O)(=O)N(CC)CC)cc21` (configuration not stated) the figure was 81%; with `CCc1ccccc1NC(=O)Cn1nnc(C(=O)NCc2ccccc2Cl)c1N`, -3% (active). Take `CCOc1ccc(CCNC(=O)c2c(C)oc3ncn(C)c(=O)c23)cc1`: the survival is 82%. With `O=C(Cn1c(=O)n(Cc2ccccc2)c(=O)c2sc3ccccc3c21)NCc1ccccc1Cl` the figure was 125%.

The values above are taken from PubChem BioAssay AID463173 (ICCB-Longwood Screening Facility, Harvard Medical School, 2010).
